From PubChem
Rows were chosen to be rich in hits. Some 21% of all compounds tested hit in one or more screens of this group.
TDP1 cell CPT: qHTS for Inhibitors of human tyrosyl-DNA phosphodiesterase 1 (TDP1): qHTS in cells in presence of CPT | chicken DT40 Tdp1-/-;hTDP1 cells + 20 nM CPT, ATP luminescence, 48 h | Potency, µM (top dose mostly 46.2 µM), usual class: inhibitors | actives 12% (n = 420,000) | AID 686979, 2013; also: nearly all actives have a fitted effect of over 55% in size
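Chicken DT40 Tdp1-/- cells stably complemented with human TDP1 were seeded at 400 cells/well in medium containing 20 nM camptothecin, exposed to pin-transferred compounds, and grown at 37 °C for at least 48 hr. Viability was read as ATP luminescence.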
DT40 TDP1 no CPT: qHTS for Inhibitors of human tyrosyl-DNA phosphodiesterase 1 (TDP1): qHTS in cells in absence of CPT | Potency, µM (series often up to 46.2 µM), most hits filed as inhibitors | AID 686978, 2013 | DT40 Tdp1-/- hTDP1 cells, no CPT, ATP luminescence, 48 h | actives 15% (n = 420,000); also: nearly all actives have a fitted effect of over 55% in size
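Cells were dispensed at 400 per well, compounds added by pin tool, plates incubated ≥48 hr at 37 °C, then CellTiter-Glo added for 30 min at room temperature before luminescence reading. Line: DT40 Tdp1-/- complemented with hTDP1; camptothecin omitted.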
RORgamma inh: qHTS for inhibitors of ROR gamma transcriptional activity; Drosophila S2 Gal4-RORgamma UAS-luciferase reporter, 20 h; Nuclear receptor ROR-gamma (Mus musculus), P51450; Potency, µM (doses to about 53.6 µM), most hits filed as inhibitors; actives 5.4% (n = 310,000); AID 2551, 2010; also: nearly all actives have a fitted effect of over 60% in size
Target sequence (P51450 whole entry, looked up, the tested form may be a part): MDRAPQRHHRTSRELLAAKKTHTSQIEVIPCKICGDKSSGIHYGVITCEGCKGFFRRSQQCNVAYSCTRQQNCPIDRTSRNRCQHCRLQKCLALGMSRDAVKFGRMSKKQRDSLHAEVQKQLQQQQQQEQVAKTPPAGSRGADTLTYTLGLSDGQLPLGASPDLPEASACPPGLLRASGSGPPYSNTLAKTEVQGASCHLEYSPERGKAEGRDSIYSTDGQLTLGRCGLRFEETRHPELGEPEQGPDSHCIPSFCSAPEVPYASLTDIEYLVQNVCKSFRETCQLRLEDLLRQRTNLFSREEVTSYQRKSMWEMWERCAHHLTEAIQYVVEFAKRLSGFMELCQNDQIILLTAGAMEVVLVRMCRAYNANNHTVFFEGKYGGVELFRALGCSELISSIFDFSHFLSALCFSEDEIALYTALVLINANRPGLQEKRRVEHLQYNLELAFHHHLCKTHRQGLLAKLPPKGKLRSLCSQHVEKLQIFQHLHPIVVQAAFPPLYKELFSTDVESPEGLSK
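Stably transfected Drosophila Schneider cells are the test system, with ROR gamma fused to Gal4 and luciferase under UAS control; luminescence is read after 20 hr of 700 uM copper sulfate induction at ambient temperature.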
IL-1B inflam inh: qHTS for Inhibitors of Inflammasome Signaling: IL-1-beta AlphaLISA Primary Screen | THP-1 LPS/ATP IL-1B secretion, AlphaLISA, 16 h; active compounds read low | activity change, % at 57.5 µM | actives 4.7% (n = 360,000); in the data active = activity change below about -50%; inconclusive = mostly about -30% to -49%
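Secreted IL-1B measured by AlphaLISA bead assay after 16 h compound exposure of THP-1 cells; compounds (final up to 57.5 uM) added 1 h before LPS (250 ng/mL) and ATP (1.25 mM) stimulation; lower signal means less secretion.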
VP16 counter: VP16 counterscreen qHTS for inhibitors of ROR gamma transcriptional activity; Drosophila S2 Gal4-VP16 UAS-luciferase, luminescence, 20 h; Potency, µM (highest dose often 53.6 µM), hits mostly inhibitors; actives 3.5% (n = 310,000); AID 2546, 2010;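 also: Gal4-VP16 expression switched on by copper sulfate through the metallothionein promoter; nearly all actives have a fitted effect of over 50% in size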
ELG1 repair inh: qHTS screen for small molecules that inhibit ELG1-dependent DNA repair in human embryonic kidney (HEK293T) cells expressing luciferase-tagged ELG1; HEK293T ELG1-luciferase reporter, luminescence, 16 h; DNA damage induced by 5-fluorouridine; Potency, µM (top dose mostly 46.1 µM), hits mostly inhibitors; actives 2.3% (n = 330,000); AID 504467, 2011; also: nearly all actives have a fitted effect of over 55% in size
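5-Fluorouridine DNA damage + compound/DMSO, 2,000 cells/well, 16 h, 37 °C/5% CO2. ONE-Glo, 30 min RT, luminescence. Readout = decrease in reporter signal.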
Hits are given with their value; [ ] = another dose, or the depositor's remark. Unless noted, calls follow the shape of the dose curve; as a rule, active = well fitted curve in the direction sought with a large enough effect; inconclusive = small, poorly fitted or top-dose-only effect, or another doubt; inactive = no such curve, though single readings can be large; an effect the other way counts as inactive or inconclusive.

CCCOc1ccccc1C(=O)Nc1nc2c(s1)CCCC2 was read as TDP1 cell CPT 21µM and DT40 TDP1 no CPT 18µM.
For Cc1nc(NC(=O)CC(C)C)sc1-c1csc(Nc2ccc(Cl)cc2)n1 the results were TDP1 cell CPT inconclusive, DT40 TDP1 no CPT 14.6µM, RORgamma inh inconclusive, IL-1B inflam inh inactive, VP16 counter inconclusive and ELG1 repair inh 23.1µM.
O=C(Nc1ccc(N2CCOCC2)cc1Cl)C1CCN(C(=O)OCc2ccccc2)CC1 was read as TDP1 cell CPT inconclusive, DT40 TDP1 no CPT 16µM, RORgamma inh inactive, IL-1B inflam inh inactive, VP16 counter inactive and ELG1 repair inh inconclusive.
CCN1CCN(c2nc(-c3ccc(F)cc3)cc(=O)[nH]2)CC1 was read as TDP1 cell CPT inactive, DT40 TDP1 no CPT inactive, RORgamma inh inactive, IL-1B inflam inh inactive, VP16 counter inactive and ELG1 repair inh inactive.
C[C@H]1CN([C@@H](C)CO)C(=O)c2cc(Br)cnc2O[C@@H]1CN(C)S(=O)(=O)c1cn(C)cn1 was read as TDP1 cell CPT inactive, DT40 TDP1 no CPT inactive and IL-1B inflam inh inactive.
Clc1cccc(N2CCN(c3ncnc4c3nc3n4CCCCC3)CC2)c1 was read as TDP1 cell CPT 15µM and DT40 TDP1 no CPT 10µM.
Cc1cc[n+](CC(=O)c2ccc(NC(=O)c3ccccc3)cc2)c2ccccc12 was read as TDP1 cell CPT 8.2µM, DT40 TDP1 no CPT 3.7µM, RORgamma inh inconclusive, IL-1B inflam inh inconclusive, VP16 counter inactive and ELG1 repair inh inconclusive.
COc1ccc(Cn2nnnc2C(C(C)C)N2CCN(c3ccccc3OC)CC2)cc1 (stereo not given) was read as TDP1 cell CPT 29µM, DT40 TDP1 no CPT 23µM, RORgamma inh inactive, IL-1B inflam inh inactive, VP16 counter inactive and ELG1 repair inh inconclusive.
Cn1c(CCC(=O)OCC(=O)NCc2ccc3c(c2)OCO3)nc(=O)c2ccccc21 was read as TDP1 cell CPT inactive, DT40 TDP1 no CPT inactive, RORgamma inh inactive, IL-1B inflam inh inactive, VP16 counter inactive and ELG1 repair inh inactive.
`Cc1ccc(-c2cn3c4c(=O)n(C)c(=O)n(C)c4nc3n2-c2cccc(Cl)c2)cc1` gave TDP1 cell CPT inactive and DT40 TDP1 no CPT inactive.
CCOc1ccc(CCN2C(=O)C(=O)N([C@@H](CC(C)C)CN3CCC[C@H]3CN3C(=O)C(=O)NC[C@@H]3CC(C)C)C[C@@H]2CC(C)C)cc1 was read as TDP1 cell CPT inconclusive, DT40 TDP1 no CPT inconclusive and IL-1B inflam inh inactive.
`Cn1ccc2c(-c3ccc(C(C)(C)C)cc3)cc3c(c21)C1CCC3O1` (stereo not given) gave TDP1 cell CPT inconclusive, DT40 TDP1 no CPT 23µM and IL-1B inflam inh inactive.
`O=C(CC1C(=O)NCCN1Cc1ccccc1C(F)(F)F)NCCN1CCOCC1` (stereo not given) gave TDP1 cell CPT inactive, DT40 TDP1 no CPT inactive, RORgamma inh inactive, IL-1B inflam inh inactive, VP16 counter inactive and ELG1 repair inh inactive.
`CCCCOc1ccc(N=Cc2ccc[nH]2)cc1` gave TDP1 cell CPT inactive, DT40 TDP1 no CPT inactive, RORgamma inh inactive[1.91 µM], IL-1B inflam inh inactive, VP16 counter inactive and ELG1 repair inh inconclusive.
For O=c1c2c([nH]n1-c1ccccc1)CCSC2 the results were TDP1 cell CPT inconclusive, DT40 TDP1 no CPT inactive, RORgamma inh inactive, IL-1B inflam inh inactive, VP16 counter inactive and ELG1 repair inh inactive.
`O=C(c1ccc(COc2ccccc2Cl)o1)N1CCN(c2ccccc2)CC1` gave TDP1 cell CPT inconclusive, DT40 TDP1 no CPT 29.1µM, RORgamma inh inactive, IL-1B inflam inh inactive, VP16 counter inactive and ELG1 repair inh inconclusive.
Screening COc1ccccc1/C=N/NC(=O)CSc1cc(C)nc2ccccc12 returned TDP1 cell CPT 7.3µM, DT40 TDP1 no CPT 8.2µM, RORgamma inh 11µM, IL-1B inflam inh -66, VP16 counter inactive and ELG1 repair inh inactive.
